Experimental findings from the supplement of paper PMC9801561 are described below.

Molecules are shown by their SMILES. ± gives the standard deviation of the averaged measurements.

For test [1], the system named is Escherichia coli Nissle 1917. Nature of the test: area under OmniLog respiration curve over 48 h (OmniLog units x h); higher = more growth / nutrient utilisation; extreme values may be limits of the assay. To be noted: incubation: 48 h, 37 °C.
In test [2] the test system is Escherichia coli Nissle 1917. Nature of the test: DuctApe activity index of respiration/growth curve (0 no growth to 9 maximum) (index 0-9); higher = more growth / nutrient utilisation, active = 3 or more; extreme values may be limits of the assay. To be noted: incubation: 48 h, 37 °C.
The mark [3] stands for this setting: nutrient role: sole nitrogen source (pyruvate carbon).
Where [4] appears, read: nutrient role: sole sulfur source (pyruvate carbon).
Where [5] appears, read: nutrient role: C-Source, carboxylic acid.
[6] abbreviates: nutrient role: C-Source, amino acid.
Where [7] appears, read: nutrient role: sole phosphorus source (pyruvate carbon).
The mark [8] stands for this setting: nutrient role: C-Source, carbohydrate.
The mark [9] stands for this setting: nutrient role: C-Source, alcohol.
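Wherever DuctApe activity index of respiration/growth curve (0 no growth to 9 maximum) is given: biolog PM4 phosphorus and sulfur plates, tetrazolium violet dye reduction read in the OmniLog every 15 min, kinetic curves scored by DuctApe, each plate run in triplicate.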

For `N[C@@H](CS)C(=O)O` [L-Cysteine], the “area under OmniLog respiration curve” value is 9700 ± 1400 in test [1] (setting [3]) and 7230 ± 260 in test [1] (setting [4]). In addition, the figures for the DuctApe activity index in test [2] (setting [3]) and in test [2] (setting [4]) were 8.67 (active) and 7.33 (active), respectively.

As to `O=S(=O)(O)O` [Sulfate], the “area under OmniLog respiration curve” value in test [1] (setting [4]) is 6810 ± 400. Besides, the DuctApe activity index in test [2] (setting [4]) was 7.33 (active).

With `O=C(O)[C@H]1OC(O)[C@H](O)[C@@H](O)[C@@H]1O` (stereo partly drawn) [D-Glucuronic acid], the “area under OmniLog respiration curve” value in test [1] (setting [5]) turned out to be 10000 ± 950. Further, the DuctApe activity index in test [2] (setting [5]) is 9 (active).

On to `C[C@@H](N)C(=O)O` [D-Alanine], for which the “area under OmniLog respiration curve” value in test [1] (setting [6]) is 7620 ± 460; in test [1] (setting [3]), 6690 ± 1200. The DuctApe activity index in test [2] (setting [6]) was 8 (active); in test [2] (setting [3]), 7.33 (active).

As for `CO[C@@H]1O[C@H](C(=O)O)[C@@H](O)[C@H](O)[C@H]1O` [b-Methyl-D-Glucuronic acid], the “area under OmniLog respiration curve” value in test [1] (setting [5]) came out at 6620 ± 580. The DuctApe activity index in test [2] (setting [5]) is 7.33 (active).

In the case of `NC(=O)OP(=O)(O)O` [Carbamyl Phosphate], the “area under OmniLog respiration curve” value in test [1] (setting [7]) came out at 9480 ± 480. Further, in test [2] (setting [7]), the DuctApe activity index is 9 (active).

For the molecule `Nc1ncnc2c1ncn2[C@@H]1O[C@@H]2COP(=O)(O)O[C@H]2[C@H]1O` [Adenosine 3`,5`-Cyclic Monophosphate], the “area under OmniLog respiration curve” value in test [1] (setting [7]) amounted to 5670 ± 1300. Further, in test [2] (setting [7]), the DuctApe activity index is 6.67 (active).

As to `CC(C)[C@@H](N)C(=O)O` [D-Valine], the “area under OmniLog respiration curve” value in test [1] (setting [3]) came out at 469 ± 470. The DuctApe activity index in test [2] (setting [3]) was 0.667 (inactive).

In the case of `N[C@H]1C(O)O[C@H](CO)[C@H](O)[C@@H]1O` (stereo partly drawn) [D-Galactosamine], the “area under OmniLog respiration curve” value in test [1] (setting [3]) amounted to 11.2 ± 11. Further, the DuctApe activity index in test [2] (setting [3]) is 0 (inactive).

On to `NCCCCN=C(N)N` [Agmatine], for which the “area under OmniLog respiration curve” value in test [1] (setting [3]) came to 336 ± 570. In addition, the DuctApe activity index in test [2] (setting [3]) is 0 (inactive).

Turning to `O=C(O)c1ccc(O)cc1` [4-Hydroxybenzoic acid], in test [1] (setting [5]), the “area under OmniLog respiration curve” value is 4.72. Besides, the DuctApe activity index in test [2] (setting [5]) is 0 (inactive).

As to `CS(=O)(=O)O` [Methane Sulfonic acid], in test [1] (setting [4]), the “area under OmniLog respiration curve” value was 5490 ± 300. In addition, the DuctApe activity index in test [2] (setting [4]) is 6.67 (active).

Regarding `OC[C@H]1O[C@@H](S)[C@H](O)[C@@H](O)[C@@H]1O` [1-Thio-b-D-Glucose], the “area under OmniLog respiration curve” value in test [1] (setting [4]) was 1240 ± 430. Also, the DuctApe activity index in test [2] (setting [4]) was 2.67 (inactive).

`OC[C@@H]1OC(O)[C@@H](O)[C@H](O)[C@H]1O` (stereo partly drawn) [L-Glucose]: the “area under OmniLog respiration curve” value in test [1] (setting [8]) was 29.9 ± 43. Moreover, the DuctApe activity index in test [2] (setting [8]) was 0 (inactive).

For the molecule `O=c1ccn(C2OC(COP(=O)(O)O)C(O)C2O)c(=O)[nH]1` (stereo unspecified) [Uridine 5`-Monophosphate], in test [1] (setting [7]), the “area under OmniLog respiration curve” value amounted to 8960 ± 820. Moreover, the DuctApe activity index in test [2] (setting [7]) is 8.67 (active).

As to `NC(=O)NC1NC(=O)NC1=O` (stereo unspecified) [Allantoin], the “area under OmniLog respiration curve” value in test [1] (setting [3]) is 500 ± 670. The DuctApe activity index in test [2] (setting [3]) is 1.67 (inactive).

Turning to `O=C(O)[C@@H]1C[C@@H](O)CN1` [Hydroxy-L-Proline], the “area under OmniLog respiration curve” value in test [1] (setting [6]) is 94.1 ± 78. In addition, the DuctApe activity index in test [2] (setting [6]) is 0 (inactive).

On to `O=C(CO)CO` [Dihydroxyacetone], for which the “area under OmniLog respiration curve” value in test [1] (setting [9]) came out at 6280 ± 820. Also, the DuctApe activity index in test [2] (setting [9]) was 7 (active).

As to `OCC1OC(OC2C(CO)OC(O)C(O)C2O)C(O)C(O)C1O` [D-Cellobiose], the “area under OmniLog respiration curve” value in test [1] (setting [8]) stood at 963 ± 760. The DuctApe activity index in test [2] (setting [8]) is 1.33 (inactive).

Regarding `OC[C@H]1O[C@H](O[C@H]2O[C@H](CO)[C@@H](O)[C@H](O)[C@H]2O)[C@H](O)[C@@H](O)[C@@H]1O` [D-Trehalose], in test [1] (setting [8]), the “area under OmniLog respiration curve” value amounted to 8920 ± 460. In test [2] (setting [8]), the DuctApe activity index was 8.67 (active).

Consider `O=C1NC(=O)C(=O)N1` [Parabanic acid], for which the “area under OmniLog respiration curve” value in test [1] (setting [3]) worked out at 556 ± 610. Also, the DuctApe activity index in test [2] (setting [3]) was 1.33 (inactive).

As for `NC(=O)CCC(=O)O` [Succinamic acid], the “area under OmniLog respiration curve” value in test [1] (setting [5]) stood at 9.14 ± 6. In test [2] (setting [5]), the DuctApe activity index is 0 (inactive).

For `OC[C@H]1OC(O)[C@H](O)[C@@H](O)[C@H]1O` (stereo partly drawn) [D-Galactose], in test [1] (setting [8]), the “area under OmniLog respiration curve” value came to 7350 ± 520. For the same molecule, in test [2] (setting [8]), the DuctApe activity index is 7.67 (active).

Consider `O=c1ccn([C@@H]2O[C@H](CO)[C@@H](OP(=O)(O)O)[C@H]2O)c(=O)[nH]1` [Uridine 3`-Monophosphate], for which the “area under OmniLog respiration curve” value in test [1] (setting [7]) was 9010 ± 750. Also, the DuctApe activity index in test [2] (setting [7]) is 8.67 (active).

Consider `OC[C@H]1O[C@@](CO)(O[C@H]2O[C@H](CO)[C@@H](O)[C@H](O)[C@H]2O)[C@@H](O[C@H]2O[C@H](CO)[C@@H](O)[C@H](O)[C@H]2O)[C@@H]1O` [D-Melezitose], for which the “area under OmniLog respiration curve” value in test [1] (setting [8]) amounted to 106 ± 150. Besides, the DuctApe activity index in test [2] (setting [8]) is 1 (inactive).

Take `Nc1[nH]cnc2ncnc1-2` [Adenine]: the “area under OmniLog respiration curve” value in test [1] (setting [3]) was determined as 5810 ± 860. In test [2] (setting [3]), the DuctApe activity index is 6.67 (active).

Consider `CCC(N)C(=O)O` (racemic) [DL-a-Amino-N-Butyric acid], for which the “area under OmniLog respiration curve” value in test [1] (setting [3]) was found to be 6040 ± 1200. The DuctApe activity index in test [2] (setting [3]) is 7 (active).

Consider `O=C(O)C(=O)O` [Oxalic acid], for which the “area under OmniLog respiration curve” value in test [1] (setting [5]) is 5.41 ± 1.2. The DuctApe activity index in test [2] (setting [5]) is 0 (inactive).

Regarding `Cc1c[nH]c(=O)[nH]c1=O` [Thymine], the “area under OmniLog respiration curve” value in test [1] (setting [3]) was found to be 67 ± 110. Further, the DuctApe activity index in test [2] (setting [3]) was 0 (inactive).

On to `CO[C@@H]1O[C@H](CO)[C@@H](O)[C@H](O)[C@H]1O` [b-Methyl-D-Glucoside], for which the “area under OmniLog respiration curve” value in test [1] (setting [8]) worked out at 6700 ± 470. Further, the DuctApe activity index in test [2] (setting [8]) was 7.33 (active).

Regarding `O=C[C@@H](O)[C@H](O[C@@H]1O[C@H](CO)[C@H](O)[C@H](O)[C@H]1O)[C@H](O)CO` [3-O-b-D-Galactopyranosyl-D-Arabinose], in test [1] (setting [8]), the “area under OmniLog respiration curve” value was 8530 ± 550. Further, in test [2] (setting [8]), the DuctApe activity index was 8.33 (active).

Take `O=C1O[C@@H]([C@H](O)CO)[C@H](O)[C@H]1O` [D-Galactonic acid-g-Lactone]: in test [1] (setting [5]), the “area under OmniLog respiration curve” value was found to be 8410 ± 840. Moreover, in test [2] (setting [5]), the DuctApe activity index is 8.33 (active).

`C[C@H](CCC(=O)NCCS(=O)(=O)O)[C@H]1CC[C@H]2[C@@H]3[C@H](O)C[C@@H]4C[C@H](O)CC[C@]4(C)[C@H]3C[C@H](O)[C@]12C` [Taurocholic acid]: in test [1] (setting [4]), the “area under OmniLog respiration curve” value stood at 2500 ± 890. For the same molecule, in test [2] (setting [4]), the DuctApe activity index was 4 (active).

`O=C(O)CCCCCCCCC(=O)O` [Sebacic acid]: the “area under OmniLog respiration curve” value in test [1] (setting [5]) came out at 4.72. The DuctApe activity index in test [2] (setting [5]) is 0 (inactive).

With `N[C@@H](Cc1ccc(O)cc1)C(=O)O` [L-Tyrosine], the “area under OmniLog respiration curve” value in test [1] (setting [3]) came to 1110 ± 450. The DuctApe activity index in test [2] (setting [3]) was 2.33 (inactive).

For `O=P(O)(O)O[C@H]1[C@H](OP(=O)(O)O)[C@@H](OP(=O)(O)O)[C@H](OP(=O)(O)O)[C@@H](OP(=O)(O)O)[C@H]1OP(=O)(O)O` [Inositol Hexaphosphate], in test [1] (setting [7]), the “area under OmniLog respiration curve” value amounted to 8630 ± 520. For the same molecule, the DuctApe activity index in test [2] (setting [7]) is 8.67 (active).

`N[C@H](CCC(=O)O)C(=O)O` [D-Glutamic acid]: the “area under OmniLog respiration curve” value in test [1] (setting [3]) was 57.1 ± 89. Besides, the DuctApe activity index in test [2] (setting [3]) is 0.667 (inactive).

Consider `CC(=O)C(C)=O` [2,3-Butanedione], for which, in test [1] (setting [9]), the “area under OmniLog respiration curve” value turned out to be 19 ± 14. Also, the DuctApe activity index in test [2] (setting [9]) was 0 (inactive).

As for `Nc1ccn([C@@H]2O[C@H](CO)[C@@H](O)[C@H]2OP(=O)(O)O)c(=O)n1` [Cytidine 2`-Monophosphate], in test [1] (setting [7]), the “area under OmniLog respiration curve” value came out at 9170 ± 640. The DuctApe activity index in test [2] (setting [7]) was 8.67 (active).

For the molecule `CO[C@@H]1OC[C@@H](O)[C@H](O)[C@H]1O` [b-Methyl-D-Xyloside], the “area under OmniLog respiration curve” value in test [1] (setting [8]) worked out at 4.72. For the same molecule, in test [2] (setting [8]), the DuctApe activity index was 0 (inactive).

For `N[C@H](CS)C(=O)O` [D-Cysteine], the “area under OmniLog respiration curve” value in test [1] (setting [4]) came out at 7100 ± 110. For the same molecule, in test [2] (setting [4]), the DuctApe activity index is 7.33 (active).

On to `O=C(O)CC(O)(CC(=O)O)C(=O)O` [Citric acid], for which, in test [1] (setting [5]), the “area under OmniLog respiration curve” value is 31.1 ± 32. Besides, the DuctApe activity index in test [2] (setting [5]) is 0 (inactive).

`OC[C@H]1O[C@@](CO)(O[C@H]2O[C@H](CO)[C@@H](O)[C@H](O)[C@H]2O)[C@@H](O)[C@@H]1O` [Sucrose]: in test [1] (setting [8]), the “area under OmniLog respiration curve” value was determined as 634 ± 420. The DuctApe activity index in test [2] (setting [8]) is 1.67 (inactive).

For `OC[C@@H](O)C(O)[C@H](O)CO` [D-Arabitol], the “area under OmniLog respiration curve” value in test [1] (setting [8]) was 4.72. The DuctApe activity index in test [2] (setting [8]) was 0 (inactive).

With `COC(=O)[C@@H](C)O` [D-Lactic acid Methyl Ester], the “area under OmniLog respiration curve” value in test [1] (nutrient role: C-Source, ester) stood at 7990 ± 370. Further, the DuctApe activity index in test [2] (nutrient role: C-Source, ester) was 8 (active).

As to `C/C(=C/C(=O)O)C(=O)O` [Citraconic acid], the “area under OmniLog respiration curve” value in test [1] (setting [5]) was 4.72. In test [2] (setting [5]), the DuctApe activity index was 0 (inactive).
